Test results from PubChem BioAssay (NCI).
About 79,000 compounds went through this panel and 15% of them were active in at least one assay; those are over-represented in the sample as a whole. Unmarked numbers belong to inactive results. Calls of active or inactive are those of the source. Rule as the data show it: active = growth inhibition above about 70%; inactive = the rest.

Assay: NCI Yeast Anticancer Drug Screen. Data for the mlh1 rad18 strain (AID 175)
Conditions: S. cerevisiae mlh1 rad18 strain growth inhibition, hits give high values
Procedure: Growth inhibition of yeast strains with defined genetic alterations is measured as a screen for potential anti-cancer activity. Selected strains with alterations in DNA damage repair or cell cycle control were exposed to compounds and growth inhibition was measured relative to vehicle treated controls. The strain used in this assay is mlh1 rad18

[1] = at 5.0 µM (retest, dose inferred, filed as 0.5)
[2] = at 50.0 µM (retest, dose inferred, filed as 5.0)

SMILES	growth inhibition [1]	growth inhibition [2]	growth inhibition (at 50.0 µM)
Cc1oc2ccccc2c(=O)c1Cn1nnc2ccccc21	-1%	27%	-11.3%
COc1cc2c(cc1O)[C@H](C)C(c1ccccc1OC)O2 (some centres not stated)	1%	22%	19.6%
O=c1[nH]c2c([N+](=O)[O-])cccc2c2ccccc12	4%	41%	96.2% (active)
OC(CC(O)(C(F)(F)F)C(F)(F)F)c1ccc(C(O)CC(O)(C(F)(F)F)C(F)(F)F)cc1 (configuration not stated)	47%	99% (active)	99.3% (active)
O=[N+]([O-])c1cn[n+]([O-])c2ccccc12	38%	97% (active)	92% (active)
CC1=COC2=C(C)C(=O)C(=O)c3c(C)ccc1c32	5%	71% (active)	80% (active)
COc1ccc(C(OCC2OC(n3cnc4c(=O)n(Cc5ccccc5[N+](=O)[O-])nnc43)C(O)C2O)(c2ccccc2)c2ccc(OC)cc2)cc1 (configuration not stated)	21%	23%	89.5% (active)
O=S(=O)(c1cccc(C(F)(F)F)c1)N1c2ccccc2-n2cccc2C1c1cccnc1 (configuration not stated)	34%	96% (active)	95.5% (active)
NC(=S)N1N=C2c3ccccc3CC[C@H]2[C@@H]1c1ccc(Cl)cc1	7%	93% (active)	80.2% (active)
CCOC(=O)/C(=C\c1cccc(C)c1)C(C)=O	15%	94% (active)	90.4% (active)
CN(C)CCNC(=Cc1ccc2ccccc2[n+]1C)NCCN(C)C	-4%	47%	34%
COC(=O)C(Cc1c[nH]c2ccccc12)N1CN(C)c2ccccc2C1=O (configuration not stated)	-9%	75% (active)	95.8% (active)
CN1C(=O)C(CC(=O)O)NC1=S (configuration not stated)	-11%	62%	25.7%
c1ccc([P+](CCN2Cc3ccccc3C2)(c2ccccc2)c2ccccc2)cc1	71% (active)	87% (active)	88.8% (active)
